Hits are enriched below; roughly 4.7% of the tested compounds scored in any of these assays.
TRHR agonist: qHTS for Small Molecule Agonists and Allosteric Enhancers of Human TRH Receptor: Primary Screen for Agonists | Thyrotropin-releasing hormone receptor (Homo sapiens), P34981 | TRHR cells, calcium flux fluo-8, FDSS agonist mode | activation, % at 2 µM | 360,000 tested, 0.18% active | AID 493084, 2011
Target sequence (P34981 whole entry, looked up): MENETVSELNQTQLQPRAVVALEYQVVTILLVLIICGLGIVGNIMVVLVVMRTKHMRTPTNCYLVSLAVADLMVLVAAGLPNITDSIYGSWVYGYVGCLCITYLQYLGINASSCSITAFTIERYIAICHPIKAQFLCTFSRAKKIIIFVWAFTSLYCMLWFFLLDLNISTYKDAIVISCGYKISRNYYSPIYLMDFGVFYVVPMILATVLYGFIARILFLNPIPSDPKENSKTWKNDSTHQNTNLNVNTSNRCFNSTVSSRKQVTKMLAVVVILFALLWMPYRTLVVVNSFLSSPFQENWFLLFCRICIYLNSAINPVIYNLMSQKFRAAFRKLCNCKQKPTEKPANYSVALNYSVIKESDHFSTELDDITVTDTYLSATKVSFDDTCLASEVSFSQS
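Fluo-8-loaded TRHR cells; 10 s baseline, compound added, kinetic Ca2+ fluorescence read 1/s, agonist mode.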
D1 antag: Antagonist of Human D 1 Dopamine Receptor: qHTS. D(1A) dopamine receptor (Homo sapiens), P21728. HEK293 TREx D1 cells, calcium flux, dopamine EC80; active compounds read low. activity change, negative = inhibition, % at 10 µM. 360,000 tested, 3.2% active; in the data active means activity change below about -30%
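Tetracycline-induced HEK293 Trex D1 cells, force-coupled to calcium, dye-loaded; compounds added and read 180 s, then EC80 dopamine added and calcium flux tracked kinetically another 180 s.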
TRHR enhancer: qHTS for Small Molecule Agonists and Allosteric Enhancers of Human TRH Receptor: Primary Screen for Enhancers; Thyrotropin-releasing hormone receptor (Homo sapiens), P34981; TRHR cells, fluo-8 calcium fluorescence, EC20 TRH enhancement; enhancement, % at 2 µM; 360,000 tested, 0.66% active; in the data active means enhancement above about 30%
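TRHR-expressing cells loaded with fluo-8 calcium dye were read kinetically (ex 480/em 530) during compound addition, then stimulated with an EC20 of TRH (10 nM final). Enhancement of the Gq-mediated intracellular calcium response was scored.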
D1 potentiator: Potentiators of Human D1 Dopamine Receptor: qHTS | potentiation, % at 10 µM | AID 504651, 2011 | 360,000 tested, 0.036% active | HEK293 TREx D1 cells, calcium flux, dopamine EC20 potentiation; in the data active means potentiation above about 30%
D1 ag: Allosteric Agonists of the Human D1 Dopamine Receptor: qHTS; 360,000 tested, 1% active; HEK293 T-REx D1 cells, calcium flux, agonist mode; D(1A) dopamine receptor (Homo sapiens), P21728; activation, % at 2 µM
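Agonism was scored from calcium flux recorded over 180 s (1 read/s) after pintool compound addition, following a 10-cycle baseline. Cells were inducible force-coupled HEK293 TREx D1, plated overnight at 30 C and loaded with no-wash calcium dye.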
Hits are given with their value; 0 = inactive; - = no result shown. Unless noted, no stated cut-off is given here; in the data, active means activation above about 30%; inactive means the rest.

SMILES	TRHR agonist	D1 antag	TRHR enhancer	D1 potentiator	D1 ag
S=C(NCc1ccncc1)Nc1cc(Cl)cc(Cl)c1	0	-30.8	0	0	0
Cc1ccc(CN(Cc2ccccc2)C(=S)NCC(=O)NCc2cccnc2)o1	0	-48	0	0	0
CCOCCCNC(=O)C(=O)Nc1c2c(nn1-c1ccc(OC)cc1)CSC2	0	-	0	0	0
O=C(CC1Nc2ccccc2NC1=O)c1ccccc1 (stereo not drawn)	0	0	0	0	68
COc1ccccc1CNC(=O)CN(c1ccccc1OC)S(C)(=O)=O	0	0	0	0	0
COc1ccc(Cl)cc1NC(=O)Cn1cc(C(=O)c2ccc(C)cc2)c(=O)c2ccc(C)nc21	0	0	0	0	0
Cc1cc(F)ccc1S(=O)(=O)Nc1ccc2c(c1)CCCN2C(=O)c1cccs1	0	0	0	0	0
COc1ccc(NC(=O)CSc2nnc(NC(=O)C3CC3)s2)cc1OC	0	-36	0	0	0
O=C(Nc1ccc(Cl)cc1Cl)c1cc(S(=O)(=O)N2CCC3(CC2)OCCO3)ccc1F	0	-40.9	0	0	0
O=C(O)C(c1ccccc1)N1C(=O)/C(=C\c2ccc(O)c(O)c2)SC1=S (stereo not drawn)	31.7	0	0	0	0
COc1cccc2cc(C(C)=O)c(=O)oc12	0	0	0	0	0
Cc1ccccc1CSCC(=O)NC1CCCC1	0	-45.1	0	0	0
Cc1cc(S(=O)(=O)N2CCCC(N(C)CCc3ccccn3)C2)c(C)cc1Cl (stereo not drawn)	0	-54	0	0	0
Cc1ccc(-c2csc3nc(CN(C)Cc4ccccc4)[nH]c(=O)c23)cc1	0	-36	0	0	0
CCOc1ccc(CCNC(=O)CSc2nnnn2-c2ccccc2Cl)cc1OCC	0	0	0	0	0
Cc1ccccc1OCC(=O)N/N=C1\SCC(=O)N1Cc1ccccc1	0	-43.1	0	0	0
Fc1ccc(NC(=S)NN2CCOCC2)cc1Cl	0	-32.3	0	0	0
CCCN1CCN(c2ncnc3scc(C4COc5ccccc5O4)c23)CC1 (stereo not drawn)	0	0	35.9	0	0
CCC1CCc2c(sc(NC(=O)C3c4ccccc4Oc4ccccc43)c2C#N)C1 (stereo not drawn)	0	0	0	0	0
CNC(=O)C1CCC(Cn2c(=O)c3sccc3n(Cc3cc(C)ccc3C)c2=O)CC1 (stereo not drawn)	0	0	0	0	0
COC(=O)c1ccc(C)c(NC(=O)c2nn(C)c(=O)c3ccccc23)c1	0	0	0	0	0
O=C(c1cc(-c2ccccc2O)on1)N1CCc2ccccc2C1	0	-32	0	0	0
COc1ccc(Br)cc1CC1C(=O)Nc2ccccc21 (stereo not drawn)	0	0	0	0	0
O=C(Nc1ccc(F)c(F)c1)C(c1ccccc1)N1Cc2ccccc2C1=O (stereo not drawn)	0	0	0	0	0
O=C(NCCCN1CCCCC1)c1ccc2c(=O)n(CCc3ccccc3)c(=O)[nH]c2c1	0	-46	0	0	0
SMILES	TRHR agonist	D1 antag	TRHR enhancer	D1 potentiator	D1 ag
Cc1ccc(NC(=O)NCCOCCn2c(=O)oc3ccccc32)c(C)c1	0	0	0	0	0
CC1=C(C(=O)Nc2cccnc2)C(c2ccc(F)cc2)n2nc(SCc3ccccc3)nc2N1 (stereo not drawn)	0	0	0	0	0
COc1ccc(Nc2cc(C(=O)NCCCN(C)Cc3ccccc3)c3ccccc3n2)cc1	0	-46	0	0	43
CCOc1ccc(-c2nc(C#N)c(NC3CC3)o2)cc1	0	0	32.0	0	0
Clc1ccccc1OCc1nc(-c2ccc(Br)o2)no1	0	-41	0	-	0
CNC(=O)C1CC(=O)N/C(=N/N=C(\C)c2cccs2)S1 (stereo not drawn)	0	-31.5	0	0	0
Cc1ccc(S(=O)(=O)N2CCN(C(=O)CCCOc3cccc(C)c3)CC2)cc1	0	-39	0	0	0
COc1ccc(-c2cc(C(F)(F)F)nc(SCC(=O)NCC(C)C)n2)cc1OC	0	0	0	0	0
CC(C)CC(=O)Nc1c2c(nn1-c1cccc(Cl)c1)CS(=O)(=O)C2	0	0	0	0	0
CCCN1C(=O)/C(=C/c2c(N3CCNC(=O)C3CC(=O)OCC)nc3c(C)cccn3c2=O)SC1=S (stereo not drawn)	68	0	0	0	216
CC(=O)Oc1c(C)cc(Cl)cc1C(=O)Nc1ccc([N+](=O)[O-])cc1Cl	0	0	0	0	34
O=C(Cn1c(SCc2ccccc2F)nc2cccnc21)Nc1ccc(F)c(Cl)c1	0	0	36.0	0	0
COc1ccc(N2CCN(C(=O)CCc3c(C)nc4cc(-c5ccc(OC)cc5OC)nn4c3C)CC2)cc1	0	0	0	0	0
CC(CC12CC3CC(CC(C3)C1)C2)NCc1ccccc1O (stereo not drawn)	0	0	0	0	0
C/C(=N\Nc1ccc([N+](=O)[O-])cc1)c1ccco1	0	0	0	0	33.3
Cn1c(NCCc2ccccc2)cc(=O)n(C)c1=O	0	0	0	0	0
CCN(CC)S(=O)(=O)c1ccc(C)c(NC(=S)NC2CCCCC2)c1	0	-80	0	0	0
Cc1cccc(Cn2cnc3c(cnn3-c3ccc(Cl)cc3)c2=O)c1	0	0	0	0	0
COc1ccc(CNCc2ccccc2C(F)(F)F)cc1	0	0	0	0	0
Cc1ccn2nc(C(=O)OCC(=O)N(CC(C)C)C3CCS(=O)(=O)C3)nc2n1 (stereo not drawn)	0	0	0	0	0
O=C(Nc1ccc(S(=O)(=O)NCc2ccco2)cc1)c1ccc(F)cc1	0	-35	0	0	0
COc1ccc(S(=O)(=O)N2CCN(C)CC2)cc1NC(=O)c1ccccc1	0	0	0	0	0
N#Cc1nc(NCC(F)F)c2ncn(-c3cccc(Cl)c3)c2n1	0	-49.3	0	0	0
O=S(=O)(NCCNc1nccc(C(F)(F)F)n1)c1ccccc1	0	0	0	0	0
COc1cccc(OCc2nc(-c3ccc(Br)o3)no2)c1	0	0	0	0	0
O=C(CSc1nccn1Cc1ccc(Cl)cc1)NC1CCCC1	0	0	0	0	0
O=[S+]([O-])(c1ccc2c(c1)OCCO2)N1CCN([S+](=O)([O-])c2ccccc2Br)CC1	0	0	0	0	0
Cc1cc(CSc2ccccc2)ccc1NC(=O)c1ccc(CN2CCOCC2)cc1	0	-31.4	0	0	0
